Consider 16 molecules from ChEMBL document CHEMBL1961873, “Compounds: GSK PKIS; Assays: Nanosyn kinase panel” (2012).

In assay [1] the target is Serine/threonine-protein kinase MRCK alpha (Homo sapiens) (UniProt Q5VT25). Particulars: at 0.1 µM.
Assay [2] shares this target. Particulars: at 1 µM.
In assay [3] the target is Serine/threonine-protein kinase MRCK beta (Homo sapiens) (UniProt Q9Y5S2). Conditions: at 0.1 µM.
For assay [4] the target is unchanged. Particulars: at 1 µM.
Assay [5] concerns the target Ribosomal protein S6 kinase alpha-5 (Homo sapiens) (UniProt O75582). Conditions: at 0.1 µM.
For assay [6] the target is unchanged. Conditions: at 1 µM.
Assay [7] addresses Ribosomal protein S6 kinase alpha-4 (Homo sapiens) (UniProt O75676). Particulars: at 0.1 µM.
Assay [8] shares this target. Conditions: at 1 µM.
In assay [9] the target is Ribosomal protein S6 kinase beta-1 (Homo sapiens) (UniProt P23443). Conditions: at 0.1 µM.
Chain of Ribosomal protein S6 kinase beta-1 (Homo sapiens) (P23443 whole entry, looked up): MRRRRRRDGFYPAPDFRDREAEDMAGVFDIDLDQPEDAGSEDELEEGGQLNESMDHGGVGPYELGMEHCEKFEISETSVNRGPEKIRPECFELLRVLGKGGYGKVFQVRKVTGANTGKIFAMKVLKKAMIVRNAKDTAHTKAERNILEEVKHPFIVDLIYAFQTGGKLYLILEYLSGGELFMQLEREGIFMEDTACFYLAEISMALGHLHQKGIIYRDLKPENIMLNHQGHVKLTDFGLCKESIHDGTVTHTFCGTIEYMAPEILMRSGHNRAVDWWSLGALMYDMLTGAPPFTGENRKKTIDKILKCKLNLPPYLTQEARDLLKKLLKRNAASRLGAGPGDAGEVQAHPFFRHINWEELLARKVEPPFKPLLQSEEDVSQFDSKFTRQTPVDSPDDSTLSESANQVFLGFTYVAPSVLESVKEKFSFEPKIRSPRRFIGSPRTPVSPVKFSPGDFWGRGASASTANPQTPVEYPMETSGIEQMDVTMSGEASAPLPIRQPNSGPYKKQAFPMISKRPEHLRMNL
For assay [10] the target is unchanged. Conditions: at 1 µM.

Chain of Ribosomal protein S6 kinase alpha-5 (Homo sapiens) (O75582 whole entry, looked up): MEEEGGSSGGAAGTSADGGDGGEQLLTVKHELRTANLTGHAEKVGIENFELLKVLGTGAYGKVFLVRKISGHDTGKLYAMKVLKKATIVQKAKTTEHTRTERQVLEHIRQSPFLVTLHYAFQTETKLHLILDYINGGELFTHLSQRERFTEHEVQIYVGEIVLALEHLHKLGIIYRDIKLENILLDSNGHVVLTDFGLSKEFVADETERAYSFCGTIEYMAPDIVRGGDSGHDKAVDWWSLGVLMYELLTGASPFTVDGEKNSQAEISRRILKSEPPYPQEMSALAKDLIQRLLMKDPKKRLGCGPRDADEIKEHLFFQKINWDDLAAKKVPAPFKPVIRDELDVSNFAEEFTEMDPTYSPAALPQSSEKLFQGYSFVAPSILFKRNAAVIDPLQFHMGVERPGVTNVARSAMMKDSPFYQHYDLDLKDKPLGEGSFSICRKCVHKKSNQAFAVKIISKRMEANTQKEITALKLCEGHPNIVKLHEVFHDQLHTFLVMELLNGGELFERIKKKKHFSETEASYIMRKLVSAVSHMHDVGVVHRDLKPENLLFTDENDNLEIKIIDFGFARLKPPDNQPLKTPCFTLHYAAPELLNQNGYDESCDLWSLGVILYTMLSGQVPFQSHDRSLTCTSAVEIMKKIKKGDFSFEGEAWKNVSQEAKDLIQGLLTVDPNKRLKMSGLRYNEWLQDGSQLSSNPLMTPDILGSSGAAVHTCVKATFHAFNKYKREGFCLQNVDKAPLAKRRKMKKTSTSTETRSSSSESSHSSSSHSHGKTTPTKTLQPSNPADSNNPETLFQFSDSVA
Chain of Serine/threonine-protein kinase MRCK alpha (Homo sapiens) (Q5VT25 whole entry): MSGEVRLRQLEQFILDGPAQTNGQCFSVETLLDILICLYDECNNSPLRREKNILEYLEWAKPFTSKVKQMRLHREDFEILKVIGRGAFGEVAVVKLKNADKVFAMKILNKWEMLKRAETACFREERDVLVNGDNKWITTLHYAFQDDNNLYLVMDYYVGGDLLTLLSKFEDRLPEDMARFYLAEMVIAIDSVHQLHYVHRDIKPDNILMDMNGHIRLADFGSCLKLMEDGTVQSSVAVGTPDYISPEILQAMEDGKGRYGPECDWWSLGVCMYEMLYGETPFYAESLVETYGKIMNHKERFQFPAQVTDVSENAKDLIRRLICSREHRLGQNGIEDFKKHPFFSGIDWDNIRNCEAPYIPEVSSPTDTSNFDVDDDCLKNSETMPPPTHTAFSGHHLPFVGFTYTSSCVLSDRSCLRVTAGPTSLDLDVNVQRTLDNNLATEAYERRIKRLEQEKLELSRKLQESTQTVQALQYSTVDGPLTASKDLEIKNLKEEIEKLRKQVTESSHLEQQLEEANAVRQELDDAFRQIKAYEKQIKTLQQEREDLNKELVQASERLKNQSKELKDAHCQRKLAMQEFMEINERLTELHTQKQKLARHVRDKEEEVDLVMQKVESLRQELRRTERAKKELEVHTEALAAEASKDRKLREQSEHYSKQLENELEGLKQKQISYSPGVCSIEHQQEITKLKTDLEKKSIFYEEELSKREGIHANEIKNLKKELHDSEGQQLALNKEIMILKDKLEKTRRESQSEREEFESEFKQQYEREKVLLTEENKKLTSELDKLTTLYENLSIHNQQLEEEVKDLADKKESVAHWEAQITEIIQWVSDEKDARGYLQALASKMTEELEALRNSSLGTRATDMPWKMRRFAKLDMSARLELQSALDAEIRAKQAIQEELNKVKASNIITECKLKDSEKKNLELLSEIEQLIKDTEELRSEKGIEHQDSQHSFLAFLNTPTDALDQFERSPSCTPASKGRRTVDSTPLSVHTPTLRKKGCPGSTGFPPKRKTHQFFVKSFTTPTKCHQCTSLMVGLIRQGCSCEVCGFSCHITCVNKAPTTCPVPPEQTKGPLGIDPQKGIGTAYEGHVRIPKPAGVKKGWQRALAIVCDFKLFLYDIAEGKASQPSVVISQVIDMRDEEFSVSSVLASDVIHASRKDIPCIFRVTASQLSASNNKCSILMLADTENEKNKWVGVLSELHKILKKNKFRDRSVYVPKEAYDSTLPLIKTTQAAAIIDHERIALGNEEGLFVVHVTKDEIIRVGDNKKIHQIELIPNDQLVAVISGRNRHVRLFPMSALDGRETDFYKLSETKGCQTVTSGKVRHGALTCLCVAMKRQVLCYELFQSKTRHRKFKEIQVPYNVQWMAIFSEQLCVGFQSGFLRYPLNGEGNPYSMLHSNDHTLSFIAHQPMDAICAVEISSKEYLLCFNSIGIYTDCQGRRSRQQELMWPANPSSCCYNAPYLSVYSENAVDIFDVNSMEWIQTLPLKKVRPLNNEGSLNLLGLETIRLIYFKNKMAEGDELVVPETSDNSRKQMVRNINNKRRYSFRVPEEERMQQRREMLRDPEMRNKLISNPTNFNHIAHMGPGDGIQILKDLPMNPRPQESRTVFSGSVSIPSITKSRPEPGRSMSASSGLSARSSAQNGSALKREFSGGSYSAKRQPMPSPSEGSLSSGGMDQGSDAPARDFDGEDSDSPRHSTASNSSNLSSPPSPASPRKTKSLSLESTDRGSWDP
Chain of Serine/threonine-protein kinase MRCK beta (Homo sapiens) (Q9Y5S2 whole entry): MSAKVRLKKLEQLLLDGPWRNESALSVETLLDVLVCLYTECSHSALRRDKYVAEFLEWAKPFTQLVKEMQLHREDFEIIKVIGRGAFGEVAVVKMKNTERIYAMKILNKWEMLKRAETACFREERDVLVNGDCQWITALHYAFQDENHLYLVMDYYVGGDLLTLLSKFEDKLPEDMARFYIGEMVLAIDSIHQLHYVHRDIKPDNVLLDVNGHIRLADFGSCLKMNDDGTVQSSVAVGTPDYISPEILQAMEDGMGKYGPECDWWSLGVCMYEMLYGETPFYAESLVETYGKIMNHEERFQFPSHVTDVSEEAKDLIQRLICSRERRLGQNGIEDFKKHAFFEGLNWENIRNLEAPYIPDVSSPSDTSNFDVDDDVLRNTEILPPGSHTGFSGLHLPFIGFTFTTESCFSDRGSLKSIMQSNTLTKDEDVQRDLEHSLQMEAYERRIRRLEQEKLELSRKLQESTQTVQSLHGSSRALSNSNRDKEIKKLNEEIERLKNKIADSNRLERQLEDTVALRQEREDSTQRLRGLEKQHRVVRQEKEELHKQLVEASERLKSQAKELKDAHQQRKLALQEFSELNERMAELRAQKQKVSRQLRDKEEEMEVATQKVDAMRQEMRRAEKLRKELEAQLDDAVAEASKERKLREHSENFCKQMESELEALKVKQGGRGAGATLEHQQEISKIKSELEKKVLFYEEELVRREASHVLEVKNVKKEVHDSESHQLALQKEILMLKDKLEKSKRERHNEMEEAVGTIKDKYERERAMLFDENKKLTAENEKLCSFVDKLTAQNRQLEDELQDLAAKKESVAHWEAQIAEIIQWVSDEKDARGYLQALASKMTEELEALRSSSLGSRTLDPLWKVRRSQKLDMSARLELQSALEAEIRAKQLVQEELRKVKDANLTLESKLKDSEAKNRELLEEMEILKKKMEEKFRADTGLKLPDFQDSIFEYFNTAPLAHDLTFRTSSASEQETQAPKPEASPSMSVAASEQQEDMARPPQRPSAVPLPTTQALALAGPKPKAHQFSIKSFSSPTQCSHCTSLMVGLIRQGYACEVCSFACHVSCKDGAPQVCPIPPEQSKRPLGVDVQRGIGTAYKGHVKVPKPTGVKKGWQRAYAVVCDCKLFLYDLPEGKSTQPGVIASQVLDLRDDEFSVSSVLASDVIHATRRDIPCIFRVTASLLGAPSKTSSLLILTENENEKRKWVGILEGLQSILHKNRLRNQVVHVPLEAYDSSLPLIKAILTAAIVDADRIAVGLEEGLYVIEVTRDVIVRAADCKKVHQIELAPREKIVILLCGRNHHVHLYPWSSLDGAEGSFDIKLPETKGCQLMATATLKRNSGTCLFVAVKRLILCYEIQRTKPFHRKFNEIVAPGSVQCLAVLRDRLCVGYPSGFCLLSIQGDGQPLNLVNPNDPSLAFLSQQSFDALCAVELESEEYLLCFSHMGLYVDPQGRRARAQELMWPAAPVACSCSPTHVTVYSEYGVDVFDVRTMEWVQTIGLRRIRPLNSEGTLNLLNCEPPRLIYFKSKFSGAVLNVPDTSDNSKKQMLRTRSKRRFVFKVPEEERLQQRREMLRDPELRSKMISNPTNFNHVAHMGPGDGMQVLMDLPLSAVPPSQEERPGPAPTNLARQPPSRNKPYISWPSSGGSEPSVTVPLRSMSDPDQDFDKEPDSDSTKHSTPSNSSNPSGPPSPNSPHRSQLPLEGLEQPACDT

For orientation: inhibition means the relative decrease from the control value, in per cent. Turning to `NS(=O)(=O)c1cccc(-c2cc3ccncc3cc2OCc2ccccc2)c1`, the inhibition in assay [1] was 0.79%; in [2], -0.95%; in assay [3], 1.07%; in assay [4], 0.42%; in [5] it was 6.93%; in assay [6] it was 5.54%. Moreover, the inhibition was determined as 2.88% in assay [7], 6.76% in assay [8], 1.84% in assay [9] and 1.18% in assay [10].
For `COc1ccc2ncnc(Nc3ccc(OCc4ccccc4)cc3)c2c1`, the inhibition in assay [1] turned out to be 0.54%; in assay [2] it was 2.68%; in assay [3] it was 0.54%; in assay [4] it was 0.8%; in [5], 1.25%; in assay [6], 0.63%. Moreover, the inhibition is -3.48% in assay [7], 1.47% in [8], 1.08% in assay [9] and 0.96% in assay [10].
`NS(=O)(=O)c1ccc(N/N=C2\C(=O)Nc3ccc(Cl)cc32)cc1`: the inhibition in [1] was -0.18%; in assay [2], 2.52%; in [3], 0.03%; in [4] it was 0.67%; in assay [5], -2.92%; in assay [6], -0.64%. Moreover, the inhibition is 2.66% in [7], 5.77% in assay [8], 1.75% in assay [9] and 2.32% in assay [10].
Consider `c1ccc(Nc2ncc(-c3ccccc3)o2)cc1`, for which the inhibition in assay [1] was 1.05%; in assay [2] it was 2.6%; in assay [3] it was -0.11%; in assay [4] it was 0.28%; in [5], 3.68%; in assay [6] it was 3.58%. The inhibition in assay [7] was determined as 2.52%; in [8], 3.34%; in [9], 3.16%; in assay [10], 5%.
On to `OCc1ccc(-c2nc(-c3ccccn3)c(-c3ccc4c(c3)OCO4)[nH]2)cc1`, for which the inhibition in assay [1] was 0.27%; in assay [2], -0.19%; in assay [3], 0.91%; in [4] it was 1.33%; in assay [5], 4.12%; in [6], 3.7%. Moreover, the inhibition is 1.01% in [7], 3.89% in [8], 2.09% in [9] and 3.2% in [10].
Take `Nc1nccc(C#Cc2cncnc2Nc2ccc(OCc3cccc(F)c3)c(Cl)c2)n1`: the inhibition in assay [1] was 0.06%; in assay [2] it was -0.95%; in [3] it was -0.16%; in assay [4], 2.38%; in assay [5] it was 4.15%; in [6], 4.83%. Further, the inhibition came out at 1.39% in assay [7], 4.41% in [8], 1.09% in assay [9] and 1.35% in [10].
In the case of `COC(=O)Nc1nc2cc(Oc3ccc(NC(=O)Nc4cccc(Br)c4)cc3)ccc2[nH]1`, the inhibition in assay [1] is 0.43%; in assay [2], 0.85%; in assay [3] it was 1.24%; in assay [4], -0.22%; in assay [5], 2.67%; in assay [6], 1.7%. The inhibition amounted to 2.29% in assay [7], 2.39% in [8], 2% in assay [9] and 3.21% in assay [10].
For the molecule `CN(c1ccc(NC(=O)Nc2ccc(OC(F)(F)F)cc2)cc1)c1ccnc(Nc2cccc(S(N)(=O)=O)c2)n1`, the inhibition in [1] was -5.74%; in [2] it was -0.82%; in assay [3] it was -0.58%; in assay [4], -2.72%; in assay [5] it was 0.92%; in [6] it was -1.11%. For the same molecule, the inhibition is 2% in assay [7], 4.78% in assay [8], -0.25% in assay [9] and 1.95% in [10].
For `O=C1Nc2ccccc2/C1=C/Nc1ccc2[nH]c(=O)[nH]c2c1`, the inhibition in assay [1] is -0.3%; in assay [2] it was 1.93%; in assay [3], -0.63%; in assay [4] it was -1.04%; in assay [5], 3.99%; in [6] it was 5.92%. In addition, the inhibition came to 3.86% in assay [7], 16.6% in [8], 2.55% in assay [9] and 11.1% in assay [10].
Consider `N#Cc1c(NC(=O)c2ccccc2F)sc2c1CCCC2`, for which the inhibition is 1.07% in [1]; -1.26% in [2]; 0.23% in [3]; -0.14% in assay [4]; -2.83% in assay [5]; -2.33% in [6]. Besides, the inhibition in assay [7] is -1.11%; in assay [8], -0.35%; in assay [9], -0.91%; in [10] it was -0.98%.
Turning to `CS(=O)(=O)Nc1cccc(-c2ccc3c(NC(=O)C4CC4)n[nH]c3c2)c1`, the inhibition was 1.58% in assay [1]; 2.47% in assay [2]; 0.84% in assay [3]; 1.32% in assay [4]; 1.49% in assay [5]; 1.04% in assay [6]. The inhibition in assay [7] stood at 0.62%; in assay [8] it was 2.85%; in assay [9], 1.15%; in [10], 1.9%.
Take `Cc1cc(-c2ccccn2)cc(C)c1/C=C/c1cncc(-c2nn[nH]n2)c1`: the inhibition worked out at 2.46% in [1]; 1.25% in [2]; 0.75% in assay [3]; 0.41% in assay [4]; 3.34% in assay [5]; 2.91% in assay [6]. Also, the inhibition in assay [7] came to 0.46%; in assay [8], 1.78%; in [9], 0.44%; in assay [10], 1.44%.
With `Cc1ccc(O)cc1Nc1ccnc2ccc(S(C)(=O)=O)cc12`, the inhibition is -0.59% in assay [1]; 3.17% in assay [2]; -0.33% in [3]; 1.42% in assay [4]; 11.4% in assay [5]; 9.44% in assay [6]. For the same molecule, the inhibition was found to be 2.55% in assay [7], 3.94% in assay [8], 3.76% in [9] and 2.87% in [10].
As to `NS(=O)(=O)c1ccc(NC=C2C(=O)Nc3ccc4ncsc4c32)cc1`, the inhibition in assay [1] amounted to 3.96%; in [2], 20.5%; in [3] it was 5.03%; in assay [4] it was 15.4%; in assay [5], 11%; in [6] it was 23.1%. The inhibition worked out at 28.8% in assay [7], 63.9% in assay [8], 5.33% in assay [9] and 25.6% in [10].
For the molecule `NS(=O)(=O)c1ccc(Nc2cc(-c3cccc(O)c3)n[nH]2)cc1`, the inhibition in assay [1] was 0.59%; in [2] it was 0.11%; in [3], 0.64%; in [4], 1.33%; in assay [5], 5.25%; in [6], 5.94%. Also, the inhibition in assay [7] is 2.94%; in assay [8], 9.16%; in assay [9], 0.39%; in [10] it was 2.83%.
As for `Cc1cc(O)cc(C)c1/C=C/c1cncc(C(=O)N(C)C)c1`, the inhibition in assay [1] was 0.02%; in assay [2] it was 0.32%; in assay [3] it was 0.83%; in assay [4], 1.36%; in assay [5] it was 2%; in assay [6], 4.09%. Further, the inhibition in assay [7] worked out at 1.39%; in assay [8], 2.46%; in [9], 0.39%; in assay [10], 3.03%.
